Source: PubChem BioAssay (National Center for Advancing Translational Sciences (NCATS))
D2 PAM-1 – human D2 receptor positive allosteric modulation | P14416 | DiscoveRx D2 beta-arrestin cells, luminescence, 90 min; 100% = 57 uM dopamine signal | potentiation, % (test concentration not listed) | hit rate 0.23% among 360,000 | AID 624464; in the data active means potentiation above about 50%; inconclusive means mostly about 30% to 49%
Target sequence (P14416 whole entry, looked up): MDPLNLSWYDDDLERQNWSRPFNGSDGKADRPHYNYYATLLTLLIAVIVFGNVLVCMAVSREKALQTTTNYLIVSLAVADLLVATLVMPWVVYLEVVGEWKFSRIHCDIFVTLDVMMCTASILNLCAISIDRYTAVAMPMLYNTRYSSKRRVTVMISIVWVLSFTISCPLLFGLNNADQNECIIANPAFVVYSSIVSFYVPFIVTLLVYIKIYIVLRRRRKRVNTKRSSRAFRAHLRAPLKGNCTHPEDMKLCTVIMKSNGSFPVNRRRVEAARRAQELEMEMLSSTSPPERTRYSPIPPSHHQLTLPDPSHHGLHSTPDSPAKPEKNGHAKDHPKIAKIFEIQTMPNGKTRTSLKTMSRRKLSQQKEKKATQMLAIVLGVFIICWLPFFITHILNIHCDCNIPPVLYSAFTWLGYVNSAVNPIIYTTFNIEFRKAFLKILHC
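D2 cells co-treated with compound plus 50 nM dopamine (EC20) for 90 min at 37 deg C to detect potentiation. Beta-arrestin recruitment was read as enzyme-fragment luminescence after 1 h at ambient temperature. Full response was set by 57 uM dopamine.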
D2 ag-1 – agonists of human D2 dopamine receptor (beta-arrestin). P14416. DiscoveRx PathHunter D2 beta-arrestin, luminescence, 90 min; 100% = 57 uM dopamine signal. activation, % (test concentration not listed). hit rate 0.084% among 360,000. AID 624465; in the data active means activation above about 40%; inconclusive means between about 15% and that limit
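Agonist mode: compounds alone added to overnight-plated D2 PathHunter cells for 90 min at 37 C, with 57 uM final dopamine (EC100) defining full response. Beta-arrestin recruitment detected by chemiluminescent reagent, read after 1 h at ambient temperature.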
D2 ag-2 – activates the human D2 dopamine receptor. P14416. HEK293 T-REx D2 cells, calcium flux agonist mode. activation, % at 2 µM. hit rate 0.53% among 340,000. AID 485358;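 active means activation over 3 SD above normal in the single-dose calcium agonist read, cut at about 30% in these data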
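Tetracycline-induced HEK293 Trex cells with D2 receptor force-coupled to calcium signaling, plated overnight at 30 C and loaded with no-wash calcium dye. Calcium flux read kinetically for 180 s after compound addition; responses flag agonists.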
D2 PAM-2 – D2 dopamine receptor (human) potentiation. P14416. HEK293 T-REx D2, calcium flux, EC20 dopamine potentiation. potentiation, % at 10 µM. hit rate 0.34% among 340,000;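 active means potentiation over 3 SD above the plate norm, cut at about 30% in these data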
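Tetracycline-induced Hek293 Trex D2 cells, force-coupled to calcium, loaded with no-wash calcium dye. Compound added with 180 s kinetic read for agonism, then EC20 dopamine and a further 180 s read for potentiation.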
D2 antag – antagonizes the human D2 dopamine receptor | HEK293 TREx D2 cells, calcium flux, dopamine EC80 | inhibition, % at 10 µM | AID 485344 | hit rate 2% among 340,000 | P14416; in the data active means inhibition above about 30%; inactive means below that, where a call was filed
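Calcium flux kinetic readout in an inducible HEK293 TREx D2 line plated overnight at 30 C. After 180 s compound exposure, an EC80 dopamine challenge follows with another 180 s kinetic read to detect antagonism.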
Of the large screens only hits and unclear results are named; the others gave an inactive call. Hits are enriched below; roughly 2.4% of the tested compounds scored in any of these assays.

OCCNCc1c(OCc2ccc(Cl)cc2)ccc2ccccc12	none
COc1ccc(OC)c(NC(=O)C(C)N2c3cccc4cccc(c34)S2(=O)=O)c1 (stereo not given)	D2 antag 34
CC(=O)Nc1ccc(C(=O)COC(=O)c2c(C)noc2C)c(F)c1	none
Cc1nn(Cc2ccccc2Cl)c2sc(C(=O)Nc3nccs3)cc12	D2 antag 38.4
CN(C)c1cccc(C(=O)N(C)C2CCCN(Cc3ccccc3F)C2)c1 (stereo not given)	none
Cc1ccccc1OCc1nnc(SCc2cc(=O)c3ccc(C)c(C)c3[nH]2)n1C	none (no result: D2 PAM-1, D2 ag-1, D2 antag)
Cc1cc(C)nc(N2CCCC(C(=O)Nc3nnc(C(C)(C)C)s3)C2)n1 (stereo not given)	D2 antag 47.9
COc1ccccc1CCC(=O)OCC(=O)Nc1cccc(S(=O)(=O)N2CCOCC2)c1	none
Cc1cc(C)n(-c2nnc3c4ccccc4n(C)c3n2)n1	none
COc1ccc(C2CC(=O)Nc3c2c(=O)nc2c(C)cccn32)cc1 (stereo not given)	none (no result: D2 PAM-1, D2 ag-1, D2 antag)
COc1ccc(S(=O)(=O)N2CCC(N3CCCCC3)CC2)cc1	none
OC(COc1ccccc1Cl)CN1CCN(CC(O)COc2ccccc2Cl)CC1 (stereo not given)	D2 antag 70
CCCCOC(=O)C1=C(C)NC(=O)NC1c1ccc([N+](=O)[O-])s1 (stereo not given)	D2 PAM-1 58
CC1CCCN(CCCNC(=O)c2ccc(NC(=O)C3=CSCCO3)cc2)C1 (stereo not given)	none
CN(Cc1nc(-c2cccc(Cl)c2)no1)C1CCOCC1	D2 antag 47
CC(C)N(Cc1ccccc1)C(=O)CC(=O)N(Cc1ccccc1)C(C)C	D2 PAM-2 35.1
COc1ccc(OC)c(NC(=O)CSc2nc(=O)n(CCN(C)C)c3c2CCC3)c1	none (no result: D2 PAM-1, D2 ag-1, D2 antag)
CCc1ccc(-c2nc(CS(=O)CC(=O)NCCc3ccc(C)cc3)c(C)o2)cc1 (stereo not given)	none (no result: D2 PAM-1, D2 ag-1, D2 antag)
O=C(COC(=O)C1=COCCO1)Nc1cc(S(=O)(=O)N2CCCCC2)ccc1Cl	none
NNc1nc2ccccc2c(=O)n1Cc1ccccc1	none
Cc1cccc(-n2c(CNC(=O)c3ccc(S(=O)(=O)N4CCCC4)cc3)n[nH]c2=S)c1	none
Cc1ccc(/C=C/c2nc3sc(C(=O)O)c(C)c3c(=O)[nH]2)cc1[N+](=O)[O-]	D2 ag-1 inconclusive, D2 antag 33
Cc1ccc(N2CC(C(=O)Nc3cccnc3)CC2=O)cc1C (stereo not given)	D2 antag 31.1
O=C(CSc1ncccn1)N/N=C/c1cccc(OC2CSC2)c1	D2 antag 36
COc1ccccc1-[n+]1c(C)cc(/C=C2\Sc3ccccc3N2C)cc1C	D2 ag-2 88.7
Cc1cc(Br)ccc1N=C1C(=O)Nc2ccccc21	D2 antag 59
O=C1C=C(Nc2cccnc2)c2ccccc2C1=O	D2 PAM-1 57.8 (no result: D2 ag-2, D2 PAM-2, D2 antag)
CN(Cc1ccccc1)C(=O)CC(=O)N(C)Cc1ccccc1	D2 PAM-2 33.6
COc1ccc(OC)c(CNS(=O)(=O)c2cn(C)cn2)c1	none
COc1ccc2c(CC(=O)Nc3ccccc3N3CCOCC3)coc2c1	none
Nc1ccc2oc(-c3ccccc3Cl)cc(=O)c2c1O	D2 antag 50.3
O=C(Cn1c(-c2ccco2)nc2ccccc21)N1CCCCC1	D2 antag 46.5
O=C(NCCN1CCOCC1)C12CC3CC(C1)CC(c1ccccc1)(C3)C2	D2 antag 38
CSc1nc2sc3c(c2c(=O)n1-c1ccc(C)c(Cl)c1)CCN(C(C)=O)C3	none (no result: D2 PAM-1, D2 ag-1, D2 antag)
CN(C(=O)c1ccc(Br)o1)C1CCS(=O)(=O)C1 (stereo not given)	D2 antag 37.2
CC(C)Sc1nnc(-c2ccc(S(=O)(=O)N3CCOCC3)cc2)n1C	D2 antag 35
S=C(NCc1ccc(Cl)cc1)NC1CCN(Cc2ccccc2)CC1	D2 antag 71
O=S(=O)(Nc1ccncc1)c1cc(Cl)c(Cl)cc1Cl	none
COc1ccc(NC(=O)CN(C)C(=O)Cc2ccc3c(c2)OCCO3)cc1	none
COc1ccccc1N1CC(C(=O)Nc2nc(C)cs2)CC1=O (stereo not given)	none
